Screening results (PubChem)
Compounds with a hit are over-represented: about 2.9% of the library has one in this group of screens.
DRD3 agonist – agonists of human D3 dopamine receptor; D3R DiscoveRx beta-arrestin cells, luminescence, 90 min; max activation, %; 0.58% of 410,000 active; AID 652048; in the data active = max activation above about 30%
Target sequence (P35462 whole entry, looked up): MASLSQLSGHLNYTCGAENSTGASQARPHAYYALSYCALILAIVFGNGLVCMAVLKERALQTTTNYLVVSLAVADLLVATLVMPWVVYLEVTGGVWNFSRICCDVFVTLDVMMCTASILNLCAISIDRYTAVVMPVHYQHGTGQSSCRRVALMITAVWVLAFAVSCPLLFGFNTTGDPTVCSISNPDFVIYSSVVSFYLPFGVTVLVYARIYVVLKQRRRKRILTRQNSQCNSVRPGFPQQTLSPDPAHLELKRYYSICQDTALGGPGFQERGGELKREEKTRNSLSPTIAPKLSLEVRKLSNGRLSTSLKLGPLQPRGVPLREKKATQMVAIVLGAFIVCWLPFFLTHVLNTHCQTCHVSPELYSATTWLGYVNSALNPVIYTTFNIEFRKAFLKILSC
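Cells at 1500/well, incubated overnight, then treated with pinned compounds (dopamine as control) for 90 min at 37 degrees C. DiscoveRx reagent added for 30 - 60 minutes at room temperature; luminescence read.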
Integrin act MD – activators of alpha7 integrin expression for muscular dystrophy; AID 624291; alpha7betagal myoblasts, beta-gal FDG fluorescence, 48 h; 0.064% of 350,000 active; Potency, µM (top dose mostly 38.3 µM), actives largely listed as activators; active = well fitted activation curve with a large enough effect; inconclusive = small, poorly fitted or top-dose-only effect; inactive = no such curve, though single readings can be large or run the other way; note: nearly all actives have a fitted effect of over 60% in size
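alpha7betagal+/- myoblasts (passage 13, 250/well) treated 48 h at 37C with compounds at 1:260 dilution of DMSO stock. Lysed, then beta-galactosidase activity read as FDG fluorescence (ex 480/em 540) after 30 min, with pre-read for autofluorescence.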
D3 antag – blocks the human D3 dopamine receptor. D3R cells, DiscoveRx beta-arrestin luminescence, antagonist mode; stronger effect = lower value. max response, negative = inhibition, %. P35462. 2.5% of 360,000 active; in the data active = max response below about -50%; inconclusive = no clear call, values can overlap the other calls
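Cells expressing the human receptor were seeded at 1500 cells/well, incubated overnight at 37 degrees C in 5% CO2, then exposed to library compounds with dopamine controls for 90 minutes at 37 degrees C before luminescent detection.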
Hits are given with their value; . = inactive; ? = inconclusive; / = no result shown.

SMILES | DRD3 agonist | Integrin act MD | D3 antag
C/C(=N\NC(=O)c1ccccc1Cl)c1ccccn1 | . | . | ?
CS(=O)(=O)c1ccc(-n2nnc3ccccc32)c([N+](=O)[O-])c1 | . | . | ?
Cc1cccc(C)c1NC(=O)C(c1ccc(-c2ccccc2)cc1)n1c(=O)c(-c2cc3ccccc3[nH]2)nc2ccccc21 (stereo unspecified) | . | / | .
O=C(CSc1cccc(C(F)(F)F)c1)NCc1ccccc1 | . | . | .
Clc1ccc(-c2nc(Cc3ccccc3)no2)cc1 | . | . | .
CSc1ccc(CN2CCC(C)(Oc3ccccc3C)C2)cc1 (stereo unspecified) | . | / | ?
NS(=O)(=O)c1ccc(N=Nc2c[nH]c(=O)c(O)c2)cc1 | . | . | -66
C=CCc1cc(/C=C2/NC(=O)NC2=O)cc(OCC)c1O | . | . | .
O=C(Nc1ccc(OCc2ccccc2)cc1)Nc1nnc([C@@H]2C[C@H](O)[C@@H](CO)O2)s1 | . | / | .
COc1ccc(NC(=O)c2ccco2)cc1NC(=O)COc1cc(C)cc(C)c1 | . | / | /
C/C(=N\NC(=O)C1CCCN(S(=O)(=O)c2ccccc2)C1)c1ccccn1 (stereo unspecified) | . | . | -90.1
CCOC(=O)c1c(C)c(C(=O)OCC)n(C)c1C | . | . | .
CC(C)NC(=O)C(Sc1ccccc1)c1ccccc1 (stereo unspecified) | . | . | .
COC(=O)NNC(=S)Nc1cc(OC)ccc1OC | . | . | -141
O=C(CN1C(=O)COc2ccc(S(=O)(=O)N3CCOCC3)cc21)NCc1ccc(F)cc1 | . | / | /
O=C(CCn1cccc1)Nc1ccc(F)cc1 | . | . | .
O=C(c1ccc(Br)cc1)N1CCC(C(=O)N2CCN(Cc3ccccc3)CC2)CC1 | . | . | ?
CC(=O)Oc1oc(-c2ccccc2)nc1C=Nc1ccc(N(C)C)cc1 | . | . | .
CCn1cc([N+](=O)[O-])c(C(=O)N2N=C(c3ccc(Cl)c(Cl)c3)CC2c2ccccc2O)n1 (stereo unspecified) | . | . | .
COc1ccc(NS(=O)(=O)c2cccc(C(=O)NCC(c3ccc(OC)cc3)N3CCCCC3)c2)cc1 (stereo unspecified) | . | . | -56.5
CCCCCCCCCCCCCCCC(=O)O[C@@H]1[C@@H](O)[C@@H](O)[C@@H]([C@H](NC(=O)[C@@H]2C[C@@H](CCC)CN2C)[C@H](C)Cl)O[C@@H]1SC | . | / | /
O=C(O)c1cc(S(=O)(=O)N(Cc2ccccc2)c2ccccc2Cl)ccc1Cl | . | . | .
COc1ccc(-c2noc(-c3ccc(N4CCN(C)CC4)c([N+](=O)[O-])c3)n2)cc1OC | . | / | /
Cc1ccccc1/C=C/C12NC(=O)CN1c1ccccc1C2(C)C (stereo unspecified) | 31 | . | .
C/C(=N/NC(=O)c1ccccn1)c1ccncc1 | . | . | .
SMILES | DRD3 agonist | Integrin act MD | D3 antag
CN(c1ccccc1)S(=O)(=O)c1ccc(C(=O)Nc2nnc(-c3ccc(F)cc3)o2)cc1 | . | . | -88
Cc1ccc2nc(-c3ccccn3)c(Nc3ccccc3C)n2c1 | . | . | -59
COc1ccc(CCn2c(C)cc(C(=O)CSc3nc(N)cc(=O)[nH]3)c2C)cc1 | 34.9 | . | .
CCn1c(CNc2ccccc2Cl)nnc1SCCN1CCCCC1 | . | . | -60
Cc1nc(-c2ccccc2O)n(S(=O)(=O)N(C)C)n1 | 30.6 | . | .
OCC1(CCc2ccccc2)CCN(C/C=C/c2ccccc2)CC1 | . | . | -54
CCc1cccc2c(=O)c(C(=O)NCCN3CCOCC3)c[nH]c12 | . | . | .
CC1CCCN(CCOCCOc2ccc(Br)cc2Cl)C1 (stereo unspecified) | . | . | -82
COc1ccccc1NC(=O)CN1CCOCC1 | . | . | .
O=C1COc2ccc(-c3csc(=Nc4ccc(OC(F)F)cc4)n3CC3CCCO3)cc2N1 (stereo unspecified) | . | . | .
COCn1ccnc1C(=O)c1ccco1 | . | . | .
O=S1(=O)CCOCCCN1Cc1ccccc1 | . | . | .
COC(=O)[C@]1(C)CCC[C@@]2(C)C3CC[C@@]4(C)C[C@]3(CCC21)CC(=O)N4 (stereo partly specified) | . | . | .
N#CCSc1nc2[nH]ncc2c(=O)n1-c1ccccc1Br | . | . | .
CC(=O)c1ccc(OC2(C)CCN(Cc3ccccc3OC(F)F)C2)cc1 (stereo unspecified) | . | / | ?
CC(=O)c1sc(NS(=O)(=O)c2ccc(C)cc2)nc1-c1ccccc1 | . | . | .
COc1ccc(N2C(S)=C(C#N)C(=O)NC2c2ccc(OC)c(OC)c2)cc1 (stereo unspecified) | . | . | .
CC(CC(=O)Nc1ccc2c(c1)c(=O)n(C)n2-c1cccs1)c1ccccc1 (stereo unspecified) | . | / | -52.7
O=C(NC1CCN(Cc2ccccc2)CC1)c1ccccc1 | . | . | -81
C[C@@H]1O[C@@H](OC[C@H]2O[C@@H](Oc3c(-c4ccc(O)c(O)c4)oc4cc(O)cc(O)c4c3=O)[C@H](O)[C@@H](O)[C@@H]2O)[C@H](O)[C@H](O)[C@H]1O | . | / | .
Cc1nnc2c3ccccc3nc(Nc3ccc(F)cc3Cl)n12 | . | / | /
CCN(Cc1ccccc1)C(=O)c1cc(S(=O)(=O)N2CCOCC2)ccc1N1CCCC1 | . | . | .
CCO[C@@H]1OC(C(=O)N2CCN(Cc3ccc4c(c3)OCO4)CC2)=C[C@H](c2ccc(C(F)(F)F)cc2)[C@H]1CCCO | . | . | .
CC(=O)Oc1oc(-c2ccccc2)nc1/C=N/c1ccccn1 | . | . | -62.5
O=C1C=C(NC2=CC3OC(c4ccccc4)OCC3OC2=O)CCC1 (stereo unspecified) | . | . | -72.4
CCOc1ccc(NC(C)c2cc(Cl)ccc2O)cc1 (stereo unspecified) | . | . | -52.3
